Marburg entry inh = Marburg virus entry inhibition | Marburg virus pseudotyped entry inhibition, cell reporter | Potency, µM (titrated, usually from 37.8 µM), inactives show at the top dose activity change, negative = inhibition, hits mostly inhibitors | actives 1.8% (n = 300,000); calls by dose curve; tested in HEK293 cells; further: potency means the concentration at half of the fitted maximal effect
FMDV inh = blocks foot and mouth disease virus | FMDV antiviral cell-based qHTS | Potency, µM (titrated, usually from 57.9 µM), inactives show top-dose activity change, negative = inhibition, usual class: inhibitors | actives 1.2% (n = 410,000) | AID 1159524; calls by dose curve; tested in HEK293T cells; further: read-out not given here; potency means the concentration at half of the fitted maximal effect; nearly all actives have a fitted effect of over 45% in size
HCV inh = HCV inhibition | Huh7.5.1 HCVcc-Cre infection, luciferase reporter, 44 h | Potency, µM (highest dose often 41.8 µM), for inactives: at the highest dose activity change, negative = inhibition, most hits filed as inhibitors | actives 3.4% (n = 340,000); active means well fitted inhibition curve with a large enough effect; inconclusive means small, poorly fitted or top-dose-only effect, or another doubt; inactive means no such curve, though single readings can be large or run the other way; further: potency means the concentration at half of the fitted maximal effect
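Cells seeded at 1,000/well and cultured 4 h, then compounds added followed by HCVcc-Cre virus (~0.5 moi). After 44 h further culture, luciferase substrate was added, plates held 15 min at room temperature, and luminescence read for 15 sec.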
LASV entry inh = Lassa virus entry inhibition. Lassa virus pseudotype entry inhibition, cell reporter. Potency, µM (titrated, usually from 37.9 µM), for inactives: at the highest dose activity change, negative = inhibition, most hits filed as inhibitors. actives 1.2% (n = 300,000). AID 540256; calls by dose curve; tested in HEK293 cells; further: potency means the concentration at half of the fitted maximal effect; nearly all actives have a fitted effect of over 50% in size
HCMV antiviral = blocks human cytomegalovirus replication; actives 4.5% (n = 410,000); HFF cells, HCMV-luciferase reporter, 72 h; hits give low values; activity change, negative = inhibition, % at 57.5 µM; in the data active means activity change below about -60%; inconclusive means no clear call, values can overlap the other calls; inactive means above about -39%
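Luciferase read-out from HCMV-luciferase-infected HFFs (MOI 1 PFU/cell) 72 h post infection at 37C; compounds added after 16 h cell attachment; activity normalized between buffer-only basal and Salinomycin (10uM) inhibitor controls.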
The depositor's hits bear a star; ? = inconclusive; nt = not tested or not shown; [ ] = another dose, or the depositor's remark. Hits are enriched below; roughly 7.9% of the tested compounds scored in any of these assays. On the % scale 0 is the no-effect control and ±100 the full control effect.

SMILES	Marburg entry inh	FMDV inh	HCV inh	LASV entry inh	HCMV antiviral
Cc1cc(C(=O)CN2C(=O)NC(C)(c3ccccc3)C2=O)c(C)n1CC1CCCO1 (stereo not drawn)	?	26%	24%	7%	nt
Cc1ccc2nc(Nc3ccc(C)c(C)c3)c3nncn3c2c1	-8%	17%	22µM*	nt	1
CCN(C(=O)C12CC3CC(CC(C3)C1)C2)C1CCS(=O)(=O)C1 (stereo not drawn)	1%	-11%	18%	19%	-24
CCCn1c(SCc2nc(-c3ccc(OC)c(OC)c3)no2)nnc1-c1ccccc1	5.6µM*	-8%	nt	-26%[46.1 µM]	-15
Cc1ccc(C(=O)NNC(=O)c2cccc(Br)c2)cc1	8%[46.1 µM]	27%	29%	-29%[46.1 µM]	?
CCc1ccc2c(CN3CCN(S(=O)(=O)c4cccs4)CC3)cc(=O)oc2c1	?	?	?	2.5µM*	-12
Cc1ccc(C(=O)N2CCN(c3ccc([N+](=O)[O-])c(NCc4cccnc4)c3)CC2)cc1	?	-12%	13µM*	?	-36
CCCC(C(=O)Nc1c(C)cccc1C)N1C(=O)C(=O)c2ccccc21 (stereo not drawn)	nt	nt	nt	nt	-23
COc1ccc(C)cc1NC(=O)C1CCN(S(=O)(=O)c2ccc3c(c2)NC(=O)CO3)CC1	nt	-24%	3%	nt	0
CC(=O)N1CC(=O)N(c2ccccc2)C1=O	nt	-9%	13%	nt	-6
O=C(Nc1ccc(Cl)c(Cl)c1)c1cccc(S(=O)(=O)NCc2cccnc2)c1	?	?	14µM*	13µM*	-95*
COc1cccc(/C=N/Nc2nccnc2Cl)c1O	1.6µM*	13µM*	2.5µM*	2.1µM*	-96*
COc1ccccc1N1CCN(C(=O)C(C)N(c2ccc(C)cc2)S(C)(=O)=O)CC1 (stereo not drawn)	-16%[46.1 µM]	?	-13%	3%	-16
Cc1ccc(C)c(N(CC(=O)NC2CCCC2)C(=O)c2oc(C(C)(C)C)cc2C)c1	?	nt	?	?	-67*
CC(C)Oc1ccc(CNS(=O)(=O)c2ccc3c(c2)C(C)(C)C(=O)N3C)cc1	nt	4%	nt	1%[46.1 µM]	-6
Cc1ccc(C(=O)Nc2cc(Cl)ccc2-n2cncn2)s1	6%	66%	?	-2%[46.1 µM]	-18
Cc1c(C(=O)NCC(c2ccco2)N2CCCC2)sc2ccccc12 (stereo not drawn)	11µM*	14%	-9%	-1%[46.1 µM]	-5
O=C(CCNC(=O)c1ccccc1)NNC(=O)c1ccccc1Br	?	-7%	-3%	21%	4
COc1ccc(C(C)NCCC(c2ccc(OC(C)C)cc2)c2ccccc2OC)cc1 (stereo not drawn)	?	-24%	10µM*	-26%[46.1 µM]	-97*
Cc1cccc(-n2nnnc2SCC(=O)Nc2ccc(N3CCN(C)CC3)cc2)c1	nt	26%	-13%	nt	-66*
COc1cccc(/C=N/Nc2nc3ccccc3[nH]2)c1O	nt	19%	?	nt	-99*
COc1ccccc1N1CCN(S(=O)(=O)CCNC(=O)CCc2ccccc2)CC1	nt	?	nt	nt	-86*
Cc1cccc(C(=O)NC(C)C(c2cccs2)N2CCOCC2)c1 (stereo not drawn)	?	-17%	4%	16%[46.1 µM]	0
O=C(Nc1cccc(Cl)c1)Nc1cc(S(=O)(=O)N2CCCCC2)ccc1Cl	4µM*	?	11µM*	?	-99*
COc1cc(C(=O)OCC(=O)NC(=O)C2CCCCC2)ccc1OC(F)F	nt	11%	11%	nt	-18
COc1cc2c(=O)c(C(=O)c3ccc(C)c(C)c3)cn(Cc3ccccc3F)c2cc1OC	?	?	nt	?	-72*
COc1cccc(C(C2=C(O)CC(C)(C)CC2=O)C2C(=O)CC(C)(C)CC2=O)c1 (stereo not drawn)	23%	-13%	4%	?	-65*
COCCCNC(=O)Cn1c(=O)n(-c2ccc(C)cc2)c(=O)c2c1c1cc(C)ccc1n2C	nt	-2%	nt	-1%[46.1 µM]	9
CCOc1ccc(NC(=O)Cn2nc(Cc3ccncc3)c3ccccc3c2=O)cc1	?	-13%	nt	17%[46.1 µM]	-18
Clc1ccccc1CN1CCc2nc(N3CCN(c4ncccn4)CC3)ncc2C1	nt	32µM*	nt	-2%[46.1 µM]	-29
